From PubChem BioAssay (NCATS)
Inconclusive results are not listed. Calls of active or inactive are those of the source. Unless noted, calls come from the whole dose curve; as a rule, active = well fitted cell-killing curve with a large enough effect; inconclusive = small, poorly fitted or top-dose-only effect, or effect the other way; inactive = no such curve, though single readings can be large or run the other way.

Tests used:
[1] = Quantitative High-Throughput drug screen in 47 multiple myeloma cell lines against the NCATS MIPE library collection: KMS28PE_JCRB cell viability assay (AID 1918983); note: nearly all actives have a fitted effect of over 35% in size
Procedure, shortened: (§1)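 Viability after 48 h drug exposure was measured as ATP-dependent luminescence. Cells, 500 per well, sat at 37 °C under 5% CO2; DMSO wells set 100%, media-only wells 0%.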

[2] = Quantitative High-Throughput drug screen in 47 multiple myeloma cell lines against the NCATS MIPE library collection: L363_DSMZ cell viability assay (AID 1918984); note: nearly all actives have a fitted effect of over 40% in size
Procedure, shortened: as §1

[3] = Quantitative High-Throughput drug screen in 47 multiple myeloma cell lines against the NCATS MIPE library collection: KMS34_JCRB cell viability assay (AID 1918985); note: nearly all actives have a fitted effect of over 40% in size
Procedure, shortened: as §1

[4] = Quantitative High-Throughput drug screen in 47 multiple myeloma cell lines against the NCATS MIPE library collection: OCIMY7_PLB cell viability assay (AID 1918987); note: nearly all actives have a fitted effect of over 65% in size
Procedure, shortened: as §1

[5] = Quantitative High-Throughput drug screen in 47 multiple myeloma cell lines against the NCATS MIPE library collection: OCIMY5_PLB cell viability assay (AID 1918988); note: nearly all actives have a fitted effect of over 65% in size
Procedure, shortened: as §1

[6] = Quantitative High-Throughput drug screen in 47 multiple myeloma cell lines against the NCATS MIPE library collection: OPM1_PLB cell viability assay (AID 1918989); note: nearly all actives have a fitted effect of over 40% in size
Procedure, shortened: as §1

[7] = Quantitative High-Throughput drug screen in 47 multiple myeloma cell lines against the NCATS MIPE library collection: SKMM1_PLB cell viability assay (AID 1919863); conditions: SKMM1 myeloma viability, CellTiter-Glo ATP, 48 h; viability: stronger effect = lower value; note: nearly all actives have a fitted effect of over 35% in size
Procedure, shortened: as §1

[8] = Quantitative High-Throughput drug screen in 47 multiple myeloma cell lines against the NCATS MIPE library collection: U266_ATCC cell viability assay (AID 1919864); note: nearly all actives have a fitted effect of over 35% in size
Procedure, shortened: as §1

[9] = Quantitative High-Throughput drug screen in 47 multiple myeloma cell lines against the NCATS MIPE library collection: XG6_PLB cell viability assay (AID 1919865); note: nearly all actives have a fitted effect of over 40% in size
Procedure, shortened: as §1

[10] = Quantitative High-Throughput drug screen in 47 multiple myeloma cell lines against the NCATS MIPE library collection: XG1_PLB cell viability assay (AID 1919866); note: nearly all actives have a fitted effect of over 35% in size
Procedure, shortened: as §1

[11] = Quantitative High-Throughput drug screen in 47 multiple myeloma cell lines against the NCATS MIPE library collection: VP6_DJ cell viability assay (AID 1919867); note: nearly all actives have a fitted effect of over 40% in size
Procedure, shortened: as §1

[12] = Quantitative High-Throughput drug screen in 47 multiple myeloma cell lines against the NCATS MIPE library collection: UTMC2_PLB cell viability assay (AID 1919868); conditions: CellTiter-Glo ATP luminescence, 48 h; viability (% of DMSO control): at 45.8 µM (top of the series) unless noted; note: nearly all actives have a fitted effect of over 55% in size
Procedure, shortened: as §1

[13] = Quantitative High-Throughput drug screen in 47 multiple myeloma cell lines against the NCATS MIPE library collection: PE2_PLB cell viability assay (AID 1919869); note: nearly all actives have a fitted effect of over 35% in size
Procedure, shortened: as §1

[14] = Quantitative High-Throughput drug screen in 47 multiple myeloma cell lines against the NCATS MIPE library collection: PCM6_Riken cell viability assay (AID 1919870); note: nearly all actives have a fitted effect of over 30% in size
Procedure, shortened: as §1

[15] = Quantitative High-Throughput drug screen in 47 multiple myeloma cell lines against the NCATS MIPE library collection: RPMI8226_ATCC cell viability assay (AID 1919871); note: nearly all actives have a fitted effect of over 30% in size
Procedure, shortened: as §1

[16] = Quantitative High-Throughput drug screen in 47 multiple myeloma cell lines against the NCATS MIPE library collection: OPM2_DSMZ cell viability assay (AID 1919872); note: nearly all actives have a fitted effect of over 30% in size
Procedure, shortened: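 Myeloma cells (500 per well) were exposed to MIPE 4.0 compounds by pin transfer and incubated 48 hours at 37C, 5% CO2. Viability was read as ATP by CellTiter-Glo luminescence, normalised to DMSO (100%) and media-only (0%) wells.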

[17] = Quantitative High-Throughput drug screen in 47 multiple myeloma cell lines against the NCATS MIPE library collection: KMS11_JCRBsus cell viability assay (AID 1919873); note: nearly all actives have a fitted effect of over 50% in size
Procedure, shortened: as §1

[18] = Quantitative High-Throughput drug screen in 47 multiple myeloma cell lines against the NCATS MIPE library collection: KMS28BM_JCRB cell viability assay (AID 1919874); note: nearly all actives have a fitted effect of over 35% in size
Procedure, shortened: as §1

[19] = qHTS drug screen for cell cycle checkpoint inhibitors in PARPi-resistant BRCA-mutant ovarian cancer cell lines. (AID 1963452; calls by dose curve); conditions: PEO1/OlaR viability, CellTiter-Glo luminescence, 96 h; for Z-AUC: stronger effect = lower value
Procedure, shortened: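 PEO1, PEO4 and PEO1/OlaR ovarian cancer cells, 600 per well, exposed 96 h at 37C to a dilution series. Viability read by CellTiter-Glo luminescence, normalized to DMSO and empty wells; activity summarized as Z-AUC.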

[20] = qHTS for identification of novel therapeutic agents for treatment of microphthalmiaassociated transcription factor (MiT) renal cell carcinoma (RCC) (AID 1963991; calls by dose curve); conditions: CellTiter-Glo, 48 h; for Potency: active = Z-AUC below -0.8 in all three lines; for z-score: stronger effect = lower value
Procedure, shortened: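 Viability of three TFE3-fusion renal carcinoma lines measured by CellTiter-Glo after 48 h treatment with each of 1912 compounds at 11 concentrations. Responses scaled between DMSO (100%) and empty wells (0%) before curve fitting.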

[21] = measured here: PEO1 parental Z-AUC
[22] = TFE3-RCC UOK109 viability, measured here: UOK109 Z-AUC
[23] = TFE3-RCC viability, measured here: UOK124 Z-AUC
[24] = TFE3-RCC viability, measured here: UOK145 Z-AUC
Potency is the fitted concentration of half-maximal effect.

CC(C)(C)c1cnc(CSc2cnc(NC(=O)C3CCNCC3)s2)o1
inactive: Z-AUC [19] -0.758
-1.2: Z-AUC [19, 21]
-0.895: Z-AUC ([19]; measured here: PEO4 Z-AUC)
active: Potency [1] 132 nM | Potency [2] 166 nM | Potency [3] 296 nM | Potency [4] 2350 nM | Potency [5] 74.3 nM | Potency [6] 296 nM | Potency [7] 264 nM | Potency [8] 118 nM | Potency [9] 209 nM | Potency [10] 296 nM | Potency [11] 148 nM | Potency [12] 187 nM | Potency [13] 296 nM | Potency [14] 83.3 nM | Potency [15] 332 nM | Potency [16] 235 nM | Potency [17] 132 nM | Potency [18] 148 nM

O=C(O)c1ccc2c(c1)nc(Nc1cccc(Cl)c1)c1ccncc12
-0.574: Z-AUC [19, 21]
active: Potency [1] 13200 nM | Potency [2] 4690 nM | Potency [3] 10500 nM | Potency [4] 2350 nM | Potency [5] 13200 nM | Potency [6] 9350 nM | Potency [7] 10500 nM | Potency [8] 5260 nM | Potency [9] 3720 nM | Potency [10] 4180 nM | Potency [11] 5900 nM | Potency [12] 2640 nM | Potency [13] 2640 nM | Potency [14] 2640 nM | Potency [15] 18700 nM | Potency [16] 20900 nM | Potency [17] 7430 nM
-0.726: Z-AUC ([19]; measured here: PEO4 Z-AUC)
inactive: Z-AUC [19] -0.0299

CC[C@H]1CN2CCc3cc(OC)c(OC)cc3[C@H]2C[C@@H]1C[C@@H]1NCCc2cc(OC)c(OC)cc21
-3.58: z-score [20, 24]
active: Potency [1] 296 nM | Potency [2] 59 nM | Potency [3] 132 nM | Potency [4] 526 nM | Potency [5] 187 nM | Potency [6] 235 nM | Potency [7] 296 nM | Potency [8] 93.5 nM | Potency [9] 105 nM | Potency [10] 148 nM | Potency [11] 148 nM | Potency [13] 296 nM | Potency [14] 166 nM | Potency [15] 148 nM | Potency [16] 418 nM | Potency [17] 166 nM | Potency ([20]; TFE3-RCC UOK109 viability) 166 nM
-1.94: z-score [20, 22]
-1.32: z-score [20, 23]

CC[C@@H]1C(=O)N(C)c2cnc(Nc3ccc(C(=O)NC4CCC(N5CCN(CC6CC6)CC5)CC4)cc3OC)nc2N1C(C)C (some centres not stated)
-2.06: z-score [20, 23]
-1.29: z-score [20, 22]
-2.37: Z-AUC [19, 21]
-1.66: z-score [20, 24]
-1.84: Z-AUC ([19]; measured here: PEO4 Z-AUC)
active: Potency [1] 209 nM | Potency [2] 14.8 nM | Potency [3] 105 nM | Potency [4] 833 nM | Potency [5] 74.3 nM | Potency [6] 166 nM | Potency [7] 2350 nM | Potency [8] 5900 nM | Potency [9] 209 nM | Potency [10] 18.7 nM | Potency [11] 1660 nM | Potency [13] 8330 nM | Potency [14] 1870 nM | Potency [15] 8330 nM | Potency [16] 118 nM | Potency [17] 29.6 nM | Potency [18] 37.2 nM | Potency [19] 87.1 nM | Potency ([20]; TFE3-RCC UOK109 viability) 3720 nM

Nc1nc(Nc2ccc(S(N)(=O)=O)cc2)nn1C(=O)c1c(F)cccc1F
active: Potency [1] 8330 nM | Potency [2] 2960 nM | Potency [3] 8330 nM | Potency [4] 3320 nM | Potency [5] 7430 nM | Potency [6] 7430 nM | Potency [7] 10500 nM | Potency [8] 7430 nM | Potency [9] 2350 nM | Potency [10] 2350 nM | Potency [11] 5260 nM | Potency [13] 3320 nM | Potency [14] 1870 nM | Potency [15] 18700 nM | Potency [16] 14800 nM | Potency [17] 7430 nM | Potency [18] 6620 nM
-0.463: Z-AUC ([19]; measured here: PEO4 Z-AUC)
inactive: Z-AUC [19] 0.423
-0.334: Z-AUC [19, 21]

COc1ccc(C(=O)CC2(O)C(=O)Nc3c(Cl)ccc(Cl)c32)cc1 (configuration not stated)
active: Potency [1] 3720 nM | Potency [2] 1660 nM | Potency [3] 2960 nM | Potency [4] 526 nM | Potency [5] 1870 nM | Potency [6] 9350 nM | Potency [7] 1180 nM | Potency [9] 833 nM | Potency [10] 833 nM | Potency [11] 2960 nM | Potency [12] 4180 nM | Potency [13] 4180 nM | Potency [15] 2640 nM | Potency [16] 9350 nM | Potency [17] 1320 nM
-0.085: Z-AUC ([19]; measured here: PEO4 Z-AUC)
inactive: Z-AUC [19] -0.119
-0.455: Z-AUC [19, 21]

COc1cc2c(Oc3ccc(NC(=O)C4(C(=O)Nc5ccc(F)cc5)CC4)cc3F)ccnc2cc1OCCCN1CCOCC1
inactive: Z-AUC [19] -0.782
active: Potency [1] 4180 nM | Potency [2] 2960 nM | Potency [3] 10500 nM | Potency [4] 264 nM | Potency [5] 5900 nM | Potency [6] 4180 nM | Potency [7] 20900 nM | Potency [8] 20900 nM | Potency [9] 5260 nM | Potency [10] 9350 nM | Potency [11] 3720 nM | Potency [12] 3320 nM | Potency [13] 8330 nM | Potency [14] 10500 nM | Potency [15] 13200 nM | Potency [16] 4180 nM | Potency [17] 1180 nM
-0.374: Z-AUC ([19]; measured here: PEO4 Z-AUC)
-0.246: Z-AUC [19, 21]

CN1CCN(c2ccc3nc(-c4c(N)c5c(F)cccc5[nH]c4=O)[nH]c3c2)CC1
-0.379: Z-AUC ([19]; measured here: PEO4 Z-AUC)
inactive: Z-AUC [19] -0.169
-0.682: Z-AUC [19, 21]
active: Potency [1] 26400 nM | Potency [2] 2960 nM | Potency [3] 16600 nM | Potency [4] 3320 nM | Potency [5] 16600 nM | Potency [6] 3720 nM | Potency [7] 18700 nM | Potency [8] 13200 nM | Potency [9] 2090 nM | Potency [10] 3320 nM | Potency [11] 2350 nM | Potency [13] 5260 nM | Potency [14] 2640 nM | Potency [15] 29600 nM | Potency [17] 10500 nM | Potency [18] 14800 nM
